# Results from PubChem BioAssay (NCI).
# Where “and” joins values, the source holds several entries; their conditions need not be identical. Equal entries are not always repeated. Compounds without any hit were thinned out: in the full panel of roughly 83,000, 20% have a hit.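 Interpretation: 100, growth as untreated; towards 0, rising growth inhibition; 0, no net growth; 0 to -100, cell death. Compounds scoring below 10 were considered active.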 Values without a mark were called inactive. Calls of active or inactive are those of the source. Where a SMILES comes first, the peptide text is derived from it.
# Tests used:
# Test in all cases: NCI-60 one-dose screen, 48 h (100 = growth as untreated, 0 = no growth, -100 = all killed)
# [1] = system: HCT-15 colon; conditions: 10 µM unless noted
# [2] = system: HT29 colon; conditions: 10 µM unless noted
# [3] = system: SNB-75 CNS; conditions: 10 µM unless noted
# [4] = system: SNB-19 CNS; conditions: 10 µM unless noted
# [5] = system: U251 CNS; conditions: 10 µM unless noted
# [6] = system: PC-3 prostate; conditions: 10 µM unless noted
# [7] = system: SK-MEL-5 melanoma; conditions: 10 µM unless noted
# [8] = system: UACC-62 melanoma
# [9] = system: LOX IMVI melanoma; conditions: 10 µM unless noted
# [10] = system: SK-MEL-28 melanoma; conditions: 10 µM unless noted
SMILES,growth [1],growth [2],growth [3],growth [4],growth [5],growth [6],growth [7],growth ([8]; 10 µM unless noted),growth [9],growth [10],growth ([8]; 10 µM),growth ([8]; 100 µM)
c1ccc(-c2nc3ccccc3s2)cc1,92.2%,114%,91.7%,95.3%,99.6%,86.9%,89.8%,75.7%,88.5%,104%,–,–
O=C1OC(c2ccccc2)=N/C1=C\c1ccccc1,105%,113%,83%,98.9%,–,95.9%,97.7%,101%,98.1%,108%,–,–
CC1CCC2(C(=O)O)CCC3(C)C(=CCC4C5(C)CCC(O)C(C)(C)C5CCC43C)C2C1C (stereo unspecified),32.4% and 66.2%,48.3% and 111%,32.2% and 95.6%,63.4% and 91.6%,42.9% and 77.6%,65.1% and 79.8%,24.7% and 96.2%,–,25.3% and 70.1%,35.9% and 78.7%,88.6% and 81.2%,-65.9% (active) and -92.3% (active)
O=C(/C=C/c1ccccc1)c1ccccc1,86.3%,68.9%,101%,79%,75.1%,111%,84.4%,102%,89.7%,115%,–,–
CC(C)(O)C(=O)O,105%,104%,94.6%,103%,–,98.2%,103%,103%,101%,104%,–,–
CN(C)c1ccc(/C=C\C(=O)c2ccccc2)cc1,83.3% and 66.5% and 72%,53.6% and 58.5% and 57.6%,70.1% and 100% and 93.4%,98.7% and 92.3% and 61.6%,–,88.3% and 94.4% and 76%,95.2% and 89.4% and 89.1%,88.4% and 91.1% and 84.9%,84.5% and 75.6% and 77.4%,93% and 103% and 89.8%,–,–
Nc1ncnc2c1ncn2C1OC(COP(=O)(O)O)C(O)C1O (stereo unspecified),109%,114%,93.1%,103%,112%,101%,117%,104%,108%,119%,–,–
CC(=O)Nc1ccc(S(N)(=O)=O)cc1,107% and 93.5%,106% and 96.8%,107% and 92.5%,98.3% and 107%,93% and 96.2%,81.2% and 99.1%,93.2% and 101%,99.8%,98% and 92.1%,107% and 110%,–,–
Cc1ccc(S(=O)(=O)c2ccccc2)cc1,30.5%,6.22% (active),-19.3% (active),43.4%,17.2%,30.7%,23.7%,63.4%,21%,59.6%,–,–
NC(Cc1ccccc1)C(=O)NC(Cc1ccccc1)C(=O)O (stereo not drawn) (H-Phe-Phe-OH; configuration not given here),106% and 98.3%,101% and 104%,88.1% and 93.5%,94.5% and 100%,99% and 94%,95.2% and 90.6%,100% and 94.8%,104%,95.3% and 103%,103% and 105%,–,–
C#CCOC(=O)Nc1ccccc1,99.6%,112%,91.2%,111%,98.2%,96.7%,103%,104%,99.2%,103%,–,–
CC1CCC(C(C)C)C(NNC(N)=O)C1 (stereo unspecified),112%,102%,102%,98.4%,92.4%,86.2%,102%,–,100%,120%,–,–
O=C(CO)C(O)C(O)C(O)C(O)CO (stereo unspecified),103%,109%,106% and 89.1%,104% and 103%,95.7% and 95.4%,101% and 96.1%,95.4% and 103%,98.3% and 101%,103% and 98.5%,108% and 101%,–,–
CCCCCCCCCCNC(=O)CI,14%,-54.9% (active),-30.7% (active),89.2%,14.3%,-39.8% (active),3.04% (active),59.4%,-73.2% (active),58.4%,–,–
CC(C)NCC(O)c1ccc(O)c(O)c1 (stereo unspecified),104% and 106% and 99.5%,100% and 111%,75.3% and 83.1% and 82.2%,101% and 89.5% and 93.5%,98.6% and 118% and 99.2%,93.8% and 95.8%,94.6% and 90.3% and 120%,101% and 109% and 98.5%,94.2% and 111% and 95.4%,107% and 116% and 101%,–,–
CCN(CCNS(C)(=O)=O)c1ccc(N)c(C)c1,71.5% and 106%,87.8%,128% and 95.5%,101% and 109%,82.3% and 108%,86.7% and 78.7%,81.1% and 98.4%,71.4% and 82.2%,52.9% and 68.4%,80.2% and 104%,–,–
COc1ccc2cc1Oc1ccc(cc1)C[C@H]1c3cc(c(OC)cc3CCN1C)Oc1c(OC)c(OC)cc3c1[C@H](C2)N(C)CC3,3.41% (active),-32.7% (active),-7.64% (active),57.7%,–,28.8%,21.1%,–,-43.7% (active),–,103%,80.7% and 64.2%
NN1CCOC(c2ccccc2)C1 (stereo unspecified),101%,113%,109%,101%,102%,94.3%,103%,90.2%,94.6%,112%,–,–
NC(Cc1c[nH]c2ccccc12)C(=O)O (stereo unspecified),107% and 104%,110% and 97.4%,94.4% and 79.6%,104%,103% and 97.4%,91% and 86.7%,124% and 101%,87.3% and 92.5%,96.1% and 95.8%,132% and 106%,–,–
